Measured values as given in PubChem BioAssay AID1159580 (chemical genetic matrix, 2015).
Hit rate of the full screen: of about 5,500 compounds, about 2,000 (36%) were called active. Roughly 18% stayed inconclusive and do not appear here. Rule as the data show it: active = normalized growth mostly below about 0.91 (no sharp cut-off); inconclusive = no clear call, values can overlap the other calls; inactive = mostly above about 0.92. The list shows a part of the results.

Experiment: chemical genetic growth profiling, strain panel (AID 1159580);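 also: tested at 20 µM; growth read once vehicle control cultures reached saturation at 30 °C; 1 = growth at the plate median or of vehicle wells; lower values mean less growth of the strain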
Conditions: growth OD

Measured: normalized growth

CC1(C)C=Cc2cc3ccc(=O)oc3cc2O1
inactive: S. cerevisiae deletion strains, locus YJR075W, strain HOC1, hits give low values 0.941 | S. cerevisiae deletion strains, locus YKL009W, strain mrt4, hits give low values 0.921 | S. cerevisiae deletion strains, locus YKL068W, hits give low values 0.966 | S. cerevisiae deletion strains, locus YKL085W, strain MDH1 (second series), hits give low values 0.973 | S. cerevisiae deletion strains, locus YKL085W, strain MDH1, hits give low values 0.973 | S. cerevisiae deletion strains, locus YKL160W, strain elf1, hits give low values 0.909 | S. cerevisiae deletion strains, locus YKR001C, strain vps1, hits give low values 0.907 | S. cerevisiae deletion strains, locus YKR026C, strain gcn3, hits give low values 0.942 | S. cerevisiae deletion strains, locus YLL026W, hits give low values 0.934 | S. cerevisiae deletion strains, locus YLL041C, strain sdh2, hits give low values 0.937 | S. cerevisiae deletion strains, locus YLR027C, strain aat2, hits give low values 0.942 | S. cerevisiae deletion strains, locus YLR039C, strain RIC1, hits give low values 0.91 | S. cerevisiae deletion strains, locus YLR058C, strain SHM2, hits give low values 0.965 | S. cerevisiae deletion strains, locus YLR102C, strain apc9, hits give low values 0.969 | S. cerevisiae deletion strains, locus YLR221C, strain rsa3, hits give low values 0.93 | S. cerevisiae deletion strains, locus YLR268W, strain sec22, hits give low values 0.985 | S. cerevisiae deletion strains, locus YLR320W, strain mms22, hits give low values 0.891 | S. cerevisiae deletion strains, locus YLR330W, strain CHS5, hits give low values 0.984 | S. cerevisiae deletion strains, locus YLR342W, strain FKS1 (second series), hits give low values 0.87 | S. cerevisiae deletion strains, locus YLR357W, strain rsc2, hits give low values 0.979 | S. cerevisiae deletion strains, locus YLR384C, strain iki3, hits give low values 0.948 | S. cerevisiae deletion strains, locus YLR418C, strain cdc73, hits give low values 0.851 | S. cerevisiae deletion strains, locus YML016C, strain PPZ1, hits give low values 0.986 | S. cerevisiae deletion strains, locus YML032C, strain rad52, hits give low values 0.923 | S. cerevisiae deletion strains, locus YML124C, strain tub3, hits give low values 0.96 | S. cerevisiae deletion strains, locus YMR058W, strain fet3, hits give low values 0.925 | S. cerevisiae deletion strains, locus YMR078C, strain ctf18, hits give low values 0.95 | S. cerevisiae deletion strains, locus YMR125W, strain sto1, hits give low values 0.999 | S. cerevisiae deletion strains, locus YMR205C, strain PFK2, hits give low values 0.923 | S. cerevisiae deletion strains, locus YMR223W, strain ubp8, hits give low values 0.908 | S. cerevisiae deletion strains, locus YMR231W, strain pep5, hits give low values 0.976 | S. cerevisiae deletion strains, locus YMR263W, strain SAP30, hits give low values 0.977 | S. cerevisiae deletion strains, locus YMR307W, strain GAS1, hits give low values 1.06 | S. cerevisiae deletion strains, locus YNL067W, strain RPL9B, hits give low values 0.957 | S. cerevisiae deletion strains, locus YNL128W, strain TEP1, hits give low values 1 | S. cerevisiae deletion strains, locus YNL183C, strain NPR1, hits give low values 0.843 | S. cerevisiae deletion strains, locus YNL233W, strain BNI4, hits give low values 0.941 | S. cerevisiae deletion strains, locus YNL248C, strain rpa49, hits give low values 0.916 | S. cerevisiae deletion strains, locus YNL250W, strain rad50, hits give low values 0.965 | S. cerevisiae deletion strains, locus YNL271C, strain bni1, hits give low values 0.958 | S. cerevisiae deletion strains, locus YNL298W, strain CLA4, hits give low values 0.97 | S. cerevisiae deletion strains, locus YNL307C, strain MCK1, hits give low values 0.943 | S. cerevisiae deletion strains, locus YNL322C, strain KRE1 (second series), hits give low values 0.917 | S. cerevisiae deletion strains, locus YNR049C, strain mso1, hits give low values 0.925 | S. cerevisiae deletion strains, locus YNR052C, strain pop2, hits give low values 0.971 | S. cerevisiae deletion strains, locus YOL006C, strain TOP1, hits give low values 0.75 | S. cerevisiae deletion strains, locus YOL012C, strain htz1 0.855 | S. cerevisiae deletion strains, locus YOL147C, strain pex11, hits give low values 0.964 | S. cerevisiae deletion strains, locus YOR001W, strain rrp6, hits give low values 0.895 | S. cerevisiae deletion strains, locus YOR061W, strain CKA2, hits give low values 1 | S. cerevisiae deletion strains, locus YOR069W, strain VPS5, hits give low values 0.99 | S. cerevisiae deletion strains, locus YOR070C, strain gyp1, hits give low values 0.981 | S. cerevisiae deletion strains, locus YOR080W, strain dia2, hits give low values 0.964 | S. cerevisiae deletion strains, locus YOR136W, strain idh2, hits give low values 0.968 | S. cerevisiae deletion strains, locus YOR144C, strain elg1, hits give low values 0.972 | S. cerevisiae deletion strains, locus YOR184W, strain ser1, hits give low values 0.892 | S. cerevisiae deletion strains, locus YOR265W, strain rbl2, hits give low values 0.935 | S. cerevisiae deletion strains, locus YOR316C, strain cot1, hits give low values 0.978 | S. cerevisiae deletion strains, locus YPL055C, strain LGE1, hits give low values 0.951 | S. cerevisiae deletion strains, locus YPL240C, strain hsp82, hits give low values 0.936 | S. cerevisiae deletion strains, locus YPR119W, strain clb2, hits give low values 0.953 | S. cerevisiae deletion strains, locus YPR141C, strain kar3, hits give low values 0.957 | S. cerevisiae deletion strains, locus YPR163C, strain tif3, hits give low values 0.983 | S. cerevisiae deletion strains, locus YPR167C, strain met16, hits give low values 0.948 | S. cerevisiae deletion strains, strain wtn01, hits give low values 0.927 | S. cerevisiae strains, strain wild type, hits give low values 0.974
active: S. cerevisiae deletion strains, locus YJR066W, strain TOR1, hits give low values 0.793 | S. cerevisiae deletion strains, locus YKR091W, strain srl3, hits give low values 0.924 | S. cerevisiae deletion strains, locus YLL001W, strain dnm1, hits give low values 0.876 | S. cerevisiae deletion strains, locus YLR113W, strain HOG1, hits give low values 0.729 | S. cerevisiae deletion strains, locus YLR258W, strain gsy2, hits give low values 0.895 | S. cerevisiae deletion strains, locus YLR262C, strain YPT6 (second series), hits give low values 0.815 | S. cerevisiae deletion strains, locus YLR342W, strain FKS1, hits give low values 0.909 | S. cerevisiae deletion strains, locus YLR370C, strain arc18, hits give low values 0.873 | S. cerevisiae deletion strains, locus YLR371W, strain rom2, hits give low values 0.906 | S. cerevisiae deletion strains, locus YML120C, strain ndi1, hits give low values 0.85 | S. cerevisiae deletion strains, locus YMR129W, hits give low values 0.923 | S. cerevisiae deletion strains, locus YNL071W, strain lat1, hits give low values 0.863 | S. cerevisiae deletion strains, locus YNL209W, strain ssb2, hits give low values 0.923 | S. cerevisiae deletion strains, locus YOR083W, strain WHI5, hits give low values 0.844 | S. cerevisiae deletion strains, locus YOR106W, strain vam3, hits give low values 0.821 | S. cerevisiae deletion strains, locus YOR231W, strain MKK1, hits give low values 0.857 | S. cerevisiae deletion strains, locus YOR270C, strain vph1, hits give low values 0.731 | S. cerevisiae deletion strains, locus YOR290C, strain snf2, hits give low values 0.783 | S. cerevisiae deletion strains, locus YPL051W, strain arl3, hits give low values 0.906 | S. cerevisiae deletion strains, locus YPL078C, strain atp4, hits give low values 0.82 | S. cerevisiae deletion strains, locus YPL106C, strain sse1, hits give low values 0.843 | S. cerevisiae deletion strains, locus YPL256C, strain CLN2, hits give low values 0.776
